# Target: CaNbp2
# Assay: SPOT peptide array binding signal intensity (averaged, normalized) (arbitrary units (background-subtracted, floor 0; scale differs between SH3 domains)); higher = stronger binding of the SH3 domain to the peptide
# Summary of the method: (§1)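 The binding signal is the normalized, background-subtracted spot intensity averaged over replicates; its arbitrary units differ between domains. It was obtained by incubating 10 μg/ml GST-fused SH3 domains from four yeast species overnight at 4°C in TBS-based blocking buffer on cellulose membranes with synthetic 15-mer peptides, cysteines replaced by serines, then detecting with anti-GST antibody, HRP anti-mouse secondary and luminol.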
row,Binder,SPOT peptide array binding signal intensity
1,NPNRRAPRRPLSTQH,4120

# Target: CaRvs167
# Assay: as above
# Summary of the method: as §1
row,Binder,SPOT peptide array binding signal intensity
1,NPNRRAPRRPLSTQH,19

# Target: CaRvs167-3
# Assay: as above
# Summary of the method: as §1
row,Binder,SPOT peptide array binding signal intensity
1,NPNRRAPRRPLSTQH,66

# Target: CaSho1
# Assay: as above
# Summary of the method: as §1
row,Binder,SPOT peptide array binding signal intensity
1,NPNRRAPRRPLSTQH,562

# Target: CaSla1-D1-D2
# Assay: as above
# Summary of the method: as §1
row,Binder,SPOT peptide array binding signal intensity
1,NPNRRAPRRPLSTQH,622

# Target: CaSla1-D3
# Assay: as above
# Summary of the method: as §1
row,Binder,SPOT peptide array binding signal intensity
1,NPNRRAPRRPLSTQH,12.2

# Target: ScAbp1
# Assay: as above
# Summary of the method: as §1
row,Binder,SPOT peptide array binding signal intensity
1,NPNRRAPRRPLSTQH,154

# Target: ScBbc1
# Assay: as above
# Summary of the method: as §1
row,Binder,SPOT peptide array binding signal intensity
1,NPNRRAPRRPLSTQH,185

# Target: ScBem1-D1
# Assay: as above
# Summary of the method: as §1
row,Binder,SPOT peptide array binding signal intensity
1,NPNRRAPRRPLSTQH,28.5

# Target: ScBzz1-D1
# Assay: as above
# Summary of the method: as §1
row,Binder,SPOT peptide array binding signal intensity
1,NPNRRAPRRPLSTQH,30.5

# Target: ScBzz1-D2
# Assay: as above
# Summary of the method: as §1
row,Binder,SPOT peptide array binding signal intensity
1,NPNRRAPRRPLSTQH,8

# Target: ScCyk3
# Assay: as above
# Summary of the method: as §1
row,Binder,SPOT peptide array binding signal intensity
1,NPNRRAPRRPLSTQH,109

# Target: ScFus1
# Assay: as above
# Summary of the method: as §1
row,Binder,SPOT peptide array binding signal intensity
1,NPNRRAPRRPLSTQH,402

# Target: ScHof1
# Assay: as above
# Summary of the method: as §1
row,Binder,SPOT peptide array binding signal intensity
1,NPNRRAPRRPLSTQH,1.25

# Target: ScHse1
# Assay: as above
# Summary of the method: as §1
row,Binder,SPOT peptide array binding signal intensity
1,NPNRRAPRRPLSTQH,2480

# Target: ScLsb1
# Assay: as above
# Summary of the method: as §1
row,Binder,SPOT peptide array binding signal intensity
1,NPNRRAPRRPLSTQH,65

# Target: ScLsb2
# Assay: as above
# Summary of the method: as §1
row,Binder,SPOT peptide array binding signal intensity
1,NPNRRAPRRPLSTQH,12

# Target: ScLsb3
# Assay: as above
# Summary of the method: as §1
row,Binder,SPOT peptide array binding signal intensity
1,NPNRRAPRRPLSTQH,1470

# Target: ScLsb4
# Assay: as above
# Summary of the method: as §1
row,Binder,SPOT peptide array binding signal intensity
1,NPNRRAPRRPLSTQH,35

# Target: ScMyo3
# Assay: as above
# Summary of the method: as §1
row,Binder,SPOT peptide array binding signal intensity
1,NPNRRAPRRPLSTQH,20

# Target: ScMyo5
# Assay: as above
# Summary of the method: as §1
row,Binder,SPOT peptide array binding signal intensity
1,NPNRRAPRRPLSTQH,8.75

# Target: ScNbp2
# Assay: as above
# Summary of the method: as §1
row,Binder,SPOT peptide array binding signal intensity
1,NPNRRAPRRPLSTQH,4200

# Target: ScPex13
# Assay: as above
# Summary of the method: as §1
row,Binder,SPOT peptide array binding signal intensity
1,NPNRRAPRRPLSTQH,23.5

# Target: ScRvs167
# Assay: as above
# Summary of the method: as §1
row,Binder,SPOT peptide array binding signal intensity
1,NPNRRAPRRPLSTQH,46.5

# Target: ScSho1
# Assay: as above
# Summary of the method: as §1
row,Binder,SPOT peptide array binding signal intensity
1,NPNRRAPRRPLSTQH,984

# Target: ScSla1-D1-D2
# Assay: as above
# Summary of the method: as §1
row,Binder,SPOT peptide array binding signal intensity
1,NPNRRAPRRPLSTQH,1340

# Target: ScSla1-D3
# Assay: as above
# Summary of the method: as §1
row,Binder,SPOT peptide array binding signal intensity
1,NPNRRAPRRPLSTQH,7

# Target: SpAbp1-D1
# Assay: as above
# Summary of the method: as §1
row,Binder,SPOT peptide array binding signal intensity
1,NPNRRAPRRPLSTQH,313

# Target: SpBbc1
# Assay: as above
# Summary of the method: as §1
row,Binder,SPOT peptide array binding signal intensity
1,NPNRRAPRRPLSTQH,50.5

# Target: SpBzz1-D1
# Assay: as above
# Summary of the method: as §1
row,Binder,SPOT peptide array binding signal intensity
1,NPNRRAPRRPLSTQH,352

# Target: SpBzz1-D2
# Assay: as above
# Summary of the method: as §1
row,Binder,SPOT peptide array binding signal intensity
1,NPNRRAPRRPLSTQH,32.2

# Target: SpCyk3
# Assay: as above
# Summary of the method: as §1
row,Binder,SPOT peptide array binding signal intensity
1,NPNRRAPRRPLSTQH,1

# Target: SpHof1
# Assay: as above
# Summary of the method: as §1
row,Binder,SPOT peptide array binding signal intensity
1,NPNRRAPRRPLSTQH,342

# Target: SpHof1-2
# Assay: as above
# Summary of the method: as §1
row,Binder,SPOT peptide array binding signal intensity
1,NPNRRAPRRPLSTQH,8.5

# Target: SpHof1-3
# Assay: as above
# Summary of the method: as §1
row,Binder,SPOT peptide array binding signal intensity
1,NPNRRAPRRPLSTQH,166

# Target: SpHse1
# Assay: as above
# Summary of the method: as §1
row,Binder,SPOT peptide array binding signal intensity
1,NPNRRAPRRPLSTQH,1390

# Target: SpLsb1
# Assay: as above
# Summary of the method: as §1
row,Binder,SPOT peptide array binding signal intensity
1,NPNRRAPRRPLSTQH,11

# Target: SpLsb4
# Assay: as above
# Summary of the method: as §1
row,Binder,SPOT peptide array binding signal intensity
1,NPNRRAPRRPLSTQH,906

# Target: SpMyo1
# Assay: as above
# Summary of the method: as §1
row,Binder,SPOT peptide array binding signal intensity
1,NPNRRAPRRPLSTQH,84.5

# Target: SpNbp2
# Assay: as above
# Summary of the method: as §1
row,Binder,SPOT peptide array binding signal intensity
1,NPNRRAPRRPLSTQH,498

# Target: SpPex13
# Assay: as above
# Summary of the method: as §1
row,Binder,SPOT peptide array binding signal intensity
1,NPNRRAPRRPLSTQH,48.5

# Target: SpRvs167
# Assay: as above
# Summary of the method: as §1
row,Binder,SPOT peptide array binding signal intensity
1,NPNRRAPRRPLSTQH,17

# Target: SpSla1-D1-D2
# Assay: as above
# Summary of the method: as §1
row,Binder,SPOT peptide array binding signal intensity
1,NPNRRAPRRPLSTQH,1

# Target: SpSla1-D3
# Assay: as above
# Summary of the method: as §1
row,Binder,SPOT peptide array binding signal intensity
1,NPNRRAPRRPLSTQH,32
